Source: PubChem BioAssay
ALOX15 inhib = inhibitors of human 15-lipoxygenase (ALOX15). purified 15hLO-1, xylenol orange hydroperoxide absorbance. AID 887. Potency, µM (titrated, usually from 57.1 µM), inactives show at the top dose activity change, negative = inhibition, most hits filed as inhibitors. 1.4% of 74,000 active. P16050; also: nearly all actives have a fitted effect of over 55% in size
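Hydroperoxide formed from arachidonic acid (50 uM) by purified human 15hLO-1 (40 nM) oxidizes ferrous iron, and the ferric-xylenol orange complex is read at 573 versus 405 nm. Compounds were preincubated 15 min; reaction ran 6 min at room temperature.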
ERK AVP block = inhibitors of vasopressin-stimulated ERK signaling pathway | HEK293-V1b, vasopressin-stimulated pERK AlphaScreen | Potency, µM (series often up to 57.5 µM), inactives show at the highest dose activity, negative = inhibition, usual class: inhibitors | 0.99% of 72,000 active | AID 995; also: nearly all actives have a fitted effect of over 55% in size
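HEK293 cells stably expressing V1b receptor, preincubated 30 min at 37 °C with compound, then stimulated 5 min with 25 nM vasopressin. Phospho-ERK by AlphaScreen SureFire after 5 h RT; normalized to DMSO and vasopressin; AC50 by Hill fit.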
Tau fil binding = binders of human tau filaments; 2% of 71,000 active; recombinant tau filaments, thioflavin S fluorescence, 15 h; filaments grown with octadecylsulfate alongside compound; Potency, µM (series often up to 57.1 µM), without a hit: at the highest dose activity change, negative = inhibition;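 also: actives lower thioflavin S fluorescence by blocking filaments or displacing dye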
Target sequence (P10636 whole entry, looked up): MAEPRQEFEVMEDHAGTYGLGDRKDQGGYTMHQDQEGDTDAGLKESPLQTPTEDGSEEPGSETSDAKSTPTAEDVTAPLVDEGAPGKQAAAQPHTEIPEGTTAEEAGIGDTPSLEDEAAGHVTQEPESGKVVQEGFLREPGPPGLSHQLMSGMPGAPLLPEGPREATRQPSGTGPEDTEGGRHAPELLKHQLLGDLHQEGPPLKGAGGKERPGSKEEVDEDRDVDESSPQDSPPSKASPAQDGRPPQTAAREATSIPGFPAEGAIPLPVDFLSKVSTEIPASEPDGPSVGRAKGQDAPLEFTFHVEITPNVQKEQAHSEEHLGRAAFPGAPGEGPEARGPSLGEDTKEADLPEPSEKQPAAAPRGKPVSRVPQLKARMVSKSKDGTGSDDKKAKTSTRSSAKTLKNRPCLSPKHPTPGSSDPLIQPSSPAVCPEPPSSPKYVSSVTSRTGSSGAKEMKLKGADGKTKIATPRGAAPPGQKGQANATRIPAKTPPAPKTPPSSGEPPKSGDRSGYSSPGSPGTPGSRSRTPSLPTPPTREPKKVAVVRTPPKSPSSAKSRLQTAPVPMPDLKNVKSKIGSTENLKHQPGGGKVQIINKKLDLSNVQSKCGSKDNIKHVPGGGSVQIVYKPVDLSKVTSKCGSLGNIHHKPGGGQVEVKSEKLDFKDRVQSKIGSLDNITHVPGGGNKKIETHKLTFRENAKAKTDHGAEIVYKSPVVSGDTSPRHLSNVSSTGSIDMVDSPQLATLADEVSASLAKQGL
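Quantitative HTS: thioflavine S signal from ODS-induced tau filaments, excited at 450 nm, emission 510 nm. Conditions: 1 uM tau, 30 uM ODS, 15 h at 37 C, pH 7.4.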
PK Bst = modulators of Bacillus stearothermophilus pyruvate kinase. purified pyruvate kinase, luminescence ATP production; ribose 5-phosphate activator present at AC10. Potency, µM. 1.2% of 51,000 active; in the data active = potency below about 11 µM; inconclusive = mostly about 12 µM to 25 µM;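 the screen sought inhibitors and activators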;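 also: scaled between full activation by ribose 5 phosphate and full inhibition by luteolin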
FLuc inh = inhibitors of firefly luciferase; AID 411; 2.2% of 72,000 active; purified firefly luciferase, luminescence, 8 min; Potency, µM (doses to about 57.1 µM), without a hit: at the top dose activity change, negative = inhibition, usual class: inhibitors; P08659; also: nearly all actives have a fitted effect of over 40% in size
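Substrate buffer containing 10 uM ATP (pH 7.2 imidazole, Mg2+, KCl, detergent, BSA) is dispensed, compound pinned in, then luciferase/luciferin detector mix added. After 8 min at ambient temperature, light output is measured.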
Hsp90 Hop PPI = changes Hsp90-Hop TPR2A binding signal, up or down; AID 595; Potency, µM (highest dose often 57 µM), without a hit: top-dose activity change, negative = inhibition; AlphaScreen TPR2A-His6 binding biotin-Hsp90 C-terminal peptide; 0.44% of 71,000 active; active = well fitted curve in either direction with a large enough effect; inconclusive = small, poorly fitted or top-dose-only effect, or another doubt
Numbers without * were called inactive; i = inactive; ? = inconclusive; . = no result given; ! = a repeat was not active; [ ] = another dose, or the depositor's remark. In the library only some 6.1% were active in any assay of this set; here they are far more common. Unless noted, calls follow the shape of the dose curve; as a rule, active = well fitted curve in the direction sought with a large enough effect; inconclusive = small, poorly fitted or top-dose-only effect, or another doubt; inactive = no such curve, though single readings can be large; an effect the other way counts as inactive or inconclusive. Unless noted, % is scaled to controls: 0 for no effect and ±100 for the full control effect; potency is read from the fitted curve at half-maximal effect.

SMILES	ALOX15 inhib	ERK AVP block	Tau fil binding	PK Bst	FLuc inh	Hsp90 Hop PPI
[O-]/[N+](=C\c1ccncc1)c1ccc(Br)cc1	-12%	-21%	-22%	.	7.9µM*	-9%
O=C1C2C(C(=O)N1c1ccncc1)C1C=CC2C12CC2 (stereo not given)	10%	-14%	0%	>57	-5%	-7%
CCC(C)C(=O)O[C@H]1C[C@@H](C)C=C2C=C[C@H](C)[C@H](CC[C@@H]3C[C@@H](O)CC(=O)O3)C21 (stereo not given in full)	1%[25.6 µM]	2%	.	.	.	.
COc1ccc(-n2nc3cc(C)c(NC(=O)CC(C)C)cc3n2)cc1	2%[11.4 µM]	0%	54%[11.4 µM]	.	0%	-6%[11 µM]
COc1ccc(S(=O)(=O)Nc2ccc3c(c2)OCO3)cc1OC	-3%	-30%	25µM*	>57	-4%	-13%
O=C(Nc1sc2c(c1C(=O)O)CCC2)c1cccs1	0%	2%	6%	>57	-3%	3%
Brc1cc(Oc2cc(Br)c(Br)c(Br)c2Br)c(Br)c(Br)c1Br	1%	12%	15%	.	.	-11%
CN(C)c1cccc(C(=O)Nc2cccc(F)c2)c1	?	-16%	-29%	.	16µM*	-15%
C[C@H](C(=O)c1ccccc1)[C@@H](c1ccccc1)N1CCOCC1	0%[11.4 µM]	-7%[11.5 µM]	2%[11.4 µM]	.	3%[11.4 µM]	-3%[11 µM]
c1ccc(C(c2ccccc2)N2CC[C@@]3(CCCNC3)C2)cc1	-2%	6%	?	.	2%[11.4 µM]	0%
CC(C)N1CCN(c2ccc(OC[C@@H]3CO[C@@](Cn4cncn4)(c4ccc(Cl)cc4Cl)O3)cc2)CC1	-2%[25.6 µM]	17%[25.7 µM]	-27%[25.6 µM]	.	2%[25.5 µM]	-9%[26 µM]
O=C(Nc1ccccc1)c1ccc(Cc2nc3ccccc3[nH]2)cc1	-2%	.	.	.	.	.
NC1(C(=O)O)C[C@H](C(=O)O)[C@H](C(=O)O)C1 (stereo not given in full)	-14%[25.6 µM]	11%	?	.	3%	-3%
COc1ccc2[nH]c(C(=O)O)c(NS(=O)(=O)c3ccc(OC)c(OC)c3)c2c1	-22%	-10%	20µM*	.	-1%	-13%
COC(=O)N1CCC2(CCN(Cc3nccs3)CC2)CC1	-7%	-1%	3%	.	0%[11.4 µM]	-3%
Cc1cc2n(n1)C(c1ccco1)Nc1ccccc1-2 (stereo not given)	?	13%	23%	9.5*	-21%	11%
CCCCS(=O)(=O)/C=C\C=C/S(=O)(=O)CCCC	-5%	3.2µM*	10%	>57	-14%	3%
CC(=O)Nc1cccc(NC(=O)c2cc3ccccc3o2)c1	9%	?	6%	?	13µM*	-1%
N#Cc1cc2nc(O)c(O)nc2cc1[N+](=O)[O-]	?	8%	40µM*!	.	0%	-4%
C[C@@H](C(=O)O)c1ccc(N2Cc3ccccc3C2=O)cc1	5%[25.6 µM]	-5%[25.7 µM]	10%[25.6 µM]	.	5µM*	-3%[26 µM]
CCCn1c(C)nc2c(Nc3ccccc3)nc(C)nc21	1%	?	0%	.	.	-1%
O=C(Nc1cccc(O)c1)c1ccc(Br)cc1	-3%	?	2%	.	-26%	-4%
CN(C)S(=O)(=O)c1ccc2c(c1)c(=O)c(C(=O)NCCCN1CCCCCC1)cn2C	?	16µM*	42%	.	0%	-3%
COCCNC(=O)c1cc(-c2cccc(OC)c2)on1	-1%	-11%	-3%	?	?	4%
CCn1c(CSc2nc3ccccc3s2)nc2ccccc21	0%[11.4 µM]	40µM*	28%[11.4 µM]	.	-6%	6%[11 µM]
SMILES	ALOX15 inhib	ERK AVP block	Tau fil binding	PK Bst	FLuc inh	Hsp90 Hop PPI
CC(=O)c1ccc(NC(=O)c2ccn[nH]2)cc1	?	15%	-6%	.	25µM*	-3%
O=C1CCCC(O)=C1C(C#Cc1ccccc1)C1=C(O)CCCC1=O	7.9µM*	-18%	-10%	>57	-14%	0%
O=C(Nc1ccc2c(c1)OCCO2)c1ccccc1F	-10%[11.4 µM]	-20%	?	.	5µM*	-3%[11 µM]
O=C(Nc1ccc2c(c1)OCO2)C1COc2ccccc2O1 (stereo not given)	-4%	-22%	13µM*	.	-21%	-6%
COc1ccc(N2CCN(Cc3cc(=O)oc4c3ccc3ccccc34)CC2)cc1	-3%	-10%	-14%	>57	3%	-8%
Cc1csc(NC(=O)CSCC(=O)Nc2ccccc2)n1	-16%	32µM*	-10%	>57	-2%	2%
O=C1C2C3CCCC3=C3CCCC3C2C(=O)N1c1ccccc1 (stereo not given)	20µM*	-2%	1%	.	2%	3%
COC(=O)CSc1nc(N)c2c3c(sc2n1)CCCC3	.	.	.	?	13µM*	.
Cc1nn2cc(-c3ccccc3)nc2s1	25µM*	-4%	4%	?	10µM*	1%
CCN1CCN(c2ccc(NC(=O)Cc3ccccc3)cc2)CC1	3%	-8%	-19%	>57	0%	-3%
O=C(Nc1cccc(NC(=O)c2nccc3ccccc23)c1)c1ccco1	3%	-12%	-11%	i	13µM*	-16%
CC(=O)N1CCC2(CC1)CN(c1ccccn1)C2	9%	-14%	1%	.	-1%[11.4 µM]	-1%
CO[C@@H](C(C)C)[C@@H](C)[C@@H]1OC(=O)C[C@@H]1O	26%[11.4 µM]	-19%[11.5 µM]	.	.	2%[11.4 µM]	.
O=C(O)c1ccc(COc2ccccc2Cl)cc1	4%	-12%	9%	>57	-3%	-1%
O=C(NCc1ccccc1)c1ccc(Cc2nc3ccccc3[nH]2)cc1	-8%	.	.	.	.	.
COC(=O)c1ccc2c(c1)NC(=O)C(N1CCCC1)S2 (stereo not given)	-7%	-18%	0%	>57	-6%	0%
c1ccncc1	2%	17%	-1%	.	.	-4%
CNC(=O)[C@H]1O[C@H](n2cnc3c(NCc4cccc(I)c4)ncnc32)[C@@H](O)[C@@H]1O	14%[25.6 µM]	?	-2%	.	1%	0%
O=C(Nc1nc2c(s1)CCCC2)c1ccc(Br)o1	?	?	62%[11.4 µM]	.	6.3µM*	-8%[11 µM]
CC(C)(C)C(=O)c1sc(Nc2ccccc2)nc1N	-14%	-11%	-18%	?	13µM*	-15%
COc1ccc(Cc2nnc(-c3cccc(C)c3)o2)cc1OC	-4%	-18%	-3%	.	-3%	5%
CCOC(=O)N/N=C1/C[C@@H](O)[C@@H](O)[C@@H]2[C@@H]3C(=O)N(C(C)(C)C)C(=O)[C@H]3CC[C@@H]12	7%[11.4 µM]	16%[11.5 µM]	.	.	-2%[11.4 µM]	.
Nc1ccc(-c2n[nH]c(=O)c3ccccc23)cc1N	?	-20%	16µM*	>57	-14%	-14%
